From PubChem BioAssay AID1347426 (Functional Genomics Laboratory (NCATS/FGL), 2020) come the findings set out here.

Among all 31,000 sequences or so, about 1,400 (4.5%) were called active.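 How the source made its calls: active means median seed-adjusted z-score above 1 or below -1; inactive means the rest.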 The sample as a whole holds a higher share of actives than the screen did.

The assay can be described thus: Novel Modifiers of Survival Motor Neuron (SMN) Protein: Gene Identification via Genome-wide siRNA Screen.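 Further: luminescence tracks full-length SMN protein made from the SMN2 reporter.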 The following applies: HEK293T SMN2-luciferase reporter, siRNA knockdown, 72 h; actives lie on both sides. Put shortly: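 Each of three siRNAs per gene is reverse-transfected (1 pmol) into reporter HEK293T cells whose luciferase output tracks SMN protein level. After 72 h culture, ONE-Glo luminescence is control-normalized, log10-transformed and MAD-standardized; Common Seed Analysis deprioritizes seed-driven hits.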
On the technique in general: A reporter such as luciferase makes a cellular process visible.
GCAUGGUAAUUUAUAGUUUTT against NGF: the median seed-adjusted z-score was -0.325 (inactive).
CAUUCUGUGGUGAAACAUUTT against SCLY: the median seed-adjusted z-score is 0.00396 (inactive).
Take GCGGAGAUCAGAUUAGUCATT against NCL: the median seed-adjusted z-score was 1.33 (active).
The same measure for CUGUUUAACUGUGAGAUCATT against ANP32E: -0.0648 (inactive); for AGAACAAAGACCUAAUGGATT against TNNT3: -0.293 (inactive); for CCUUCUAAUUCGCAAGGUATT against REL: -0.358 (inactive).
With GGAACAUCUUUGUACCUAUTT against NARG1 the figure was -1.02 (active).
As for CCGUCACCAUCCUCAUCUATT against PORCN, the median seed-adjusted z-score is 0.214 (inactive).
With GGACAUAAUGUAUUAUACUTT against DDHD1 the figure was 0 (inactive); with CCUCCAACGUAUCAUGAGATT against CYP7A1, -0.0092 (inactive); with UCAAUGCCUCCUUAAUUUUTT against ZNF321, -0.642 (inactive).
Turning to GCAUCCUACCCGUUCCAUATT against MSX2, the median seed-adjusted z-score was -0.406 (inactive).
Regarding GAGAUGAACCGGAACAUCATT against LOC650864, the median seed-adjusted z-score was 0.214 (inactive).
With CCUCGAUUCUUAAAGACGATT against RELN the figure was 0.207 (inactive); with GACAAUCGACCGAAAGCAATT against PPP4C, 1.15 (active).
In the case of GGGACUAACAUGUACAACATT against PCDH24, the median seed-adjusted z-score is 0.345 (inactive).
The same measure for CCUUCAUUGAGGACCUGAATT against PTP4A3: 0.354 (inactive); for GGUAAAGGGAAGUAACUAUTT against SLC2A13: -0.0451 (inactive); for GGCAAGUUCUCCUUCGACATT against ALDH3B1: 0.148 (inactive).
For GCCUCGCUGUGAUCUGAUUTT against CACNG6, the median seed-adjusted z-score was -0.0499 (inactive).
Take GAAGCAGGGUUAAAGCGGATT against PRDM2: the median seed-adjusted z-score was 1.12 (active).
With GAGUAAACCUCGAAACCGATT against MAP3K13, the median seed-adjusted z-score was -0.121 (inactive).
CGAUAAACUCAGACCAGAATT against IDE: the median seed-adjusted z-score was -0.081 (inactive).
For AGUUCUACAUGCCGGAUGATT against GGTLC1, the median seed-adjusted z-score is -0.298 (inactive).
Regarding CAAGUAUAUUGAACGAGGATT against SLITRK4, the median seed-adjusted z-score was -0.015 (inactive).
On to CAGUGACUAUGAGAGUGUATT against SCARB2, for which the median seed-adjusted z-score was -0.244 (inactive).
Regarding AGACAAUCGUCAUGCAAUUTT against CDC37, the median seed-adjusted z-score was 0 (inactive).
Consider GGUGUUGUUUCAUCGUUUUTT against CCNL1, for which the median seed-adjusted z-score is -1.26 (active).
On to CCAUAACGGUGGAUGAGUATT against MPPED2, for which the median seed-adjusted z-score is 0.418 (inactive).
With CAAUGUGGUGUAUAAUACATT against VNN2 the figure was -0.583 (inactive); with CCAUUGAUGCAACAGGUAATT against USO1, 0.21 (inactive); with ACAUGUUCCUCACCUUAAATT against SLC6A1, -0.122 (inactive).
In the case of AGGUCAAUGUGACUUUCCATT against KCNJ10, the median seed-adjusted z-score is -0.0371 (inactive).
For the sequence GCGGUACUUUGAGCAGUUATT against P4HA2, the median seed-adjusted z-score was 0 (inactive).
On to GCAUUUCGCCUGACCAUUATT against SENP1, for which the median seed-adjusted z-score is 0.625 (inactive).
For the sequence GAAUAUGGGUUGGCCUAUATT against ZNF655, the median seed-adjusted z-score was -0.156 (inactive).
The same measure for CUCUGAGUAUGUGACCGAATT against XPNPEP1: -1.5 (active); for GGCUCUUGGAAUAACUGAATT against SERPINI1: 0.127 (inactive).
GAGAAAGUGUGAACUUACATT against XRCC2: the median seed-adjusted z-score was 0 (inactive).
The same measure for GCCUGAACCUCAUCCUUAUTT against ENPP1: -0.273 (inactive); for CCACGCUCAUCAUCUCCAATT against SLC4A2: -0.539 (inactive).
The same measure for GGUUUUGCACAGCGAGGAATT against B3GALT4: 0.233 (inactive); for CAAACUUCCCGAUAGAGAATT against CTDP1: -2.29 (active); for GCCUAAACAGUGACCGAUUTT against BDH1: -0.0253 (inactive).
In the case of GCUUUACCACCGUACGAAATT against MST4, the median seed-adjusted z-score was 0.343 (inactive).
On to GGUCUAGCCUUACACCUCATT against RAB3GAP2, for which the median seed-adjusted z-score was 0.0583 (inactive).
Regarding CAACUACAACUGUGAGAUUTT against SF3A3, the median seed-adjusted z-score is -2.1 (active).
Turning to GCUAUUUGCUGGCUACAAATT against POLR2J3, the median seed-adjusted z-score was -5.42 (active).
For CCGCAGUUCUAGGUCCAAUTT against ABCC2, the median seed-adjusted z-score is -0.0464 (inactive).
For GCUGCUUGUGGAUUCGCUATT against TLN2, the median seed-adjusted z-score was -0.0106 (inactive).
Take GCGCUUCUGGUGUACGACATT against RAB17: the median seed-adjusted z-score is 0.473 (inactive).
Turning to GGGUUUUGCUGACAGCUCATT against ZNF48, the median seed-adjusted z-score is -0.116 (inactive).
For the sequence GCGUAUGGGAUUACAAGAATT against PAFAH1B1, the median seed-adjusted z-score was 0.391 (inactive).
On to GCACGAGCCUUUCUCCAGUTT against RNASE7, for which the median seed-adjusted z-score was 1.07 (active).
With CAGAUUACGUUUAUAAGAATT against ZNF274 the figure was 0.452 (inactive).
For the sequence GAUGGGUAAAUGUACAUAUTT against KCNIP4, the median seed-adjusted z-score is -0.401 (inactive).
On to GGUUGACAAAUGCAGGAUATT against RIOK2, for which the median seed-adjusted z-score is -0.16 (inactive).
Take GACGCGGUAUGUAGACAUATT against NAT8B: the median seed-adjusted z-score is 0.206 (inactive).
With CAUCUUUCCUAAAGAGUUUTT against POLR2D, the median seed-adjusted z-score was -3.79 (active).
On to CAGUGACUGUUGUUGGUCUTT against PKD1L3, for which the median seed-adjusted z-score is -0.658 (inactive).
Regarding CAGUCGACCAGUACAUCAATT against PMS1, the median seed-adjusted z-score was 0.0538 (inactive).
Consider CCUAUUUGGUGUUAACAUATT against DIRAS1, for which the median seed-adjusted z-score was -0.751 (inactive).
CGUCGAAUGUUUAAAGUCUTT against ITFG1: the median seed-adjusted z-score is -0.417 (inactive).
Take GAACCAAGAUCAUUAUGCATT against DNAJC2: the median seed-adjusted z-score is -0.0357 (inactive).
As for GGAUCAAUGAGUUCUCCAUTT against FMOD, the median seed-adjusted z-score is -1.32 (active).
For CCUUGCCUCUAUGAGAUCATT against CHCHD2, the median seed-adjusted z-score was 0.0884 (inactive).
Consider UCUCUUCAAUAUGUAUUUATT against HOXC9, for which the median seed-adjusted z-score is 0.395 (inactive).
As to UCACUGUGGUGUAUUUUAATT against PDP2, the median seed-adjusted z-score is -0.0726 (inactive).
In the case of GGUUCUCAGGAGCACCAGATT against OASL, the median seed-adjusted z-score was 1.02 (active).
GGACCUUGUUAACAGUGGATT against APOBEC1: the median seed-adjusted z-score is -0.323 (inactive).
On to CACUAGGAAUCACACCGUUTT against TINAG, for which the median seed-adjusted z-score was 0.374 (inactive).
Take CGUGGGUAAUGAUGCGGAATT against TOM1: the median seed-adjusted z-score was 0.774 (inactive).
As to CACCUGCUAUGUUACGGGATT against BAT2, the median seed-adjusted z-score was 0.0889 (inactive).
In the case of AGUGCAAAAACGUGCUGAATT against AURKAIP1, the median seed-adjusted z-score is 0.067 (inactive).
Turning to GGUAAUCUUUAUGAAGAGATT against GCM1, the median seed-adjusted z-score was 0.0197 (inactive).
On to GGUAGCUUCUGAUAAUGAUTT against LEO1, for which the median seed-adjusted z-score is 1.2 (active).
Regarding GCUUCUACCUUUACACGGATT against PDE1A, the median seed-adjusted z-score is 0 (inactive).
As to GGCACUAUUUCCAAUGGAATT against ADAMTS12, the median seed-adjusted z-score was -0.0721 (inactive).
As to AGCUCUUAUUAGCUGCAUATT against MS4A7, the median seed-adjusted z-score was 0.0794 (inactive).
For CAUGGACGAGAUCAAGGAATT against AGXT, the median seed-adjusted z-score is 0.017 (inactive).
The same measure for GGGAAUUUCUGACCUAGUATT against ABCD3: -0.24 (inactive).
The same measure for GGAGCAGUCACUUACAGAATT against PINK1: 0.192 (inactive); for GGGACAUGGGAAUGCAAUATT against MSR1: 0.0743 (inactive); for GAGUCGGAGUCGAAGUAGATT against NKTR: -1.1 (active).
With UGAAGAUGAGGGACCCUAATT against LOXL4 the figure was -0.591 (inactive).
Take CCAGUACCAAAGUUGAUAATT against RB1: the median seed-adjusted z-score is 0.49 (inactive).
The same measure for GGCUCAUUGAGACGACUGATT against RCADH5: -0.158 (inactive); for CCUAUUCACUUUACACUGUTT against AKR7A2: 0.192 (inactive).
Take CUGGAACAGUGUACCCAAATT against CD2AP: the median seed-adjusted z-score was 0.113 (inactive).
CAUGUUCACUGCUACCGAUTT against LPP: the median seed-adjusted z-score is -0.103 (inactive).
With GCAAGCAGGUUAUCAACGATT against FLII the figure was -0.353 (inactive).
As for GGAAAUUAGAUACCGAGGATT against SLC25A30, the median seed-adjusted z-score was 0 (inactive).
Regarding GCUAAACAGUUCGCAAGGATT against IGF2R, the median seed-adjusted z-score was 0.274 (inactive).
Regarding GCAUCGUCAAGGAUUGGAATT against ACTR1A, the median seed-adjusted z-score was 1.28 (active).
The same measure for GAAGAAACCUUGACAAAAATT against KHDRBS3: 0.0681 (inactive); for GGCCGAGUGUACUACUUCATT against PIN1: 0.156 (inactive); for GCUAGUCUUCUGGAAGUUATT against SRPRB: 0.000693 (inactive).
Turning to GGACUCAGACGAGUUUUAUTT against CYP11B1, the median seed-adjusted z-score was -0.199 (inactive).
With GCAAUAAGAGAGAUCAGUATT against PDSS1 the figure was -0.287 (inactive); with CACUUGAUCUCUUAACCAUTT against 10-Sep, 0.571 (inactive).
For the sequence GGCACAUGGUUAACCUGGATT against GPX4, the median seed-adjusted z-score was -1.18 (active).
Consider AAGUGUGCCUGAAUACUAUTT against KHDRBS2, for which the median seed-adjusted z-score is -0.335 (inactive).
With GGACCUGUAUUGGGAACAATT against ASPHD2 the figure was -0.719 (inactive).
Take CGAGAGGGCUGUUUCCAAATT against LIMS3: the median seed-adjusted z-score was -0.078 (inactive).
As to GAGCAGAUCGAGAUCAAAATT against EVI5L, the median seed-adjusted z-score is 0.0497 (inactive).
GGCAGAUGAUGGUAUCACATT against CNGA4: the median seed-adjusted z-score is 0.125 (inactive).
With GCCCAUUUCAUCAACCUGATT against PRDM15 the figure was 0.258 (inactive); with GCUGAGGAGUCAGUGCAUGTT against TNFRSF18, 0.154 (inactive).
